High-throughput results: PubChem, several laboratories
KCC2 mod: KCC2 (human) Cl- transport modulation; Q9H2X9; KCC2 cells, thallium flux FluoZin-2 fluorescence; B-score of Tl+ flux slope (higher = more flux/activation; lower = inhibition) at 10 µM; actives 2.2% (n = 190,000); AID 1456;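 active means thallium flux slope and its plate-corrected score both differing from the plate sample mean at a set confidence after two filtering rounds, in either direction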;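 further: slope of fluorescence scaled to starting intensity during 10 to 20 s after thallium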
Target sequence (Q9H2X9 whole entry, looked up): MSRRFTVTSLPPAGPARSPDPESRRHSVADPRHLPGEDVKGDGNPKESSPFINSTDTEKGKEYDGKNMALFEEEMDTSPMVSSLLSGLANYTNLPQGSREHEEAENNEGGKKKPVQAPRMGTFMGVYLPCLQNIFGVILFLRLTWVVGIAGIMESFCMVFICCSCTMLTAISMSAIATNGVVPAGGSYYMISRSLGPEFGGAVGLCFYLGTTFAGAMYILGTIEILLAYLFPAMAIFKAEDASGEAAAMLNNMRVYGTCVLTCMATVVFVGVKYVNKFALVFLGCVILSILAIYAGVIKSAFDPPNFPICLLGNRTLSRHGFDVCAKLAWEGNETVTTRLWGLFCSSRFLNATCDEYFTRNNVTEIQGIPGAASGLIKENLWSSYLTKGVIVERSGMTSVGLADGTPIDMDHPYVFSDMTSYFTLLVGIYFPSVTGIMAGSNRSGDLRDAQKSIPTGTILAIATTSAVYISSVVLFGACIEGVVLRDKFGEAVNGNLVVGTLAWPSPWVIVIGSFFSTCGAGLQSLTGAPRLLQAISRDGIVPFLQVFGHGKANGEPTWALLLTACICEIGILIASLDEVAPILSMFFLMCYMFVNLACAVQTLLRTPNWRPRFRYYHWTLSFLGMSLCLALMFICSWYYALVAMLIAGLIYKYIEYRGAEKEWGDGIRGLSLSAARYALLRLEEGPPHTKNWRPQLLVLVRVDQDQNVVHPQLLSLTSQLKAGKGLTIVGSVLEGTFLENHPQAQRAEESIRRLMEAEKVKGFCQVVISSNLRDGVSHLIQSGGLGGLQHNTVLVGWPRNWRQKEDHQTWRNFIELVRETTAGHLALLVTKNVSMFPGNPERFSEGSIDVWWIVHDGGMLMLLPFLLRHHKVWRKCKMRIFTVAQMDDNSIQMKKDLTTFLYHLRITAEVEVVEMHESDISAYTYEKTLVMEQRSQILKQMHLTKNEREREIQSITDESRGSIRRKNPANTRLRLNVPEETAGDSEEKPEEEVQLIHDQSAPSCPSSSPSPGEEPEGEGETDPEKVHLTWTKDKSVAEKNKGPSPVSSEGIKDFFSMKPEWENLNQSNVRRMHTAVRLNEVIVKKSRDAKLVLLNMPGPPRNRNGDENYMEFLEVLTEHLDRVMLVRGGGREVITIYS
ROMK primary: modulates human ROMK potassium channel activity; P48048; actives 2% (n = 130,000); Tet-inducible ROMK, thallium flux fluorescence; actives lie on both sides; B-score at 10 µM;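 active means signal ratio slope over the read window, or its plate-corrected B-score, at least 3 SD from the plate mean, either direction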;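 further: B-score of the F/F0 ratio slope over 7 to 12 s after thallium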
m-calpain inh: inhibitors of pig calpain II; purified calpain II, fluorogenic peptide substrate, 30 min; inhibition, % at 16 µM; actives 0.37% (n = 220,000);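 active means inhibition above about 50%, limit read from the data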
WT yeast gro inh: growth inhibition of WT yeast, mitochondrial fusion screen | mitochondrial fusion phenotypic screen, WT strain | inhibition, % at 10 µM | actives 2.1% (n = 190,000) | AID 1362; in the data active means inhibition above about 58%; tested in S. cerevisiae
Lmaj promast: inhibitors of Leishmania major promastigote growth | inhibition, % at 10 µM | actives 9% (n = 200,000) | Leishmania major promastigotes, resazurin fluorescence viability | AID 1063; in the data active means inhibition above about 50%;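 further: promastigotes grown with compound for 44 hours at 28 °C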
ROMK retest: retested hit modulating human ROMK potassium channel; shares compounds with ROMK primary; actives 54% (n = 3,000); AID 1917; ROMK thallium flux, fluorescence ratio; stronger effect = lower value; normalized thallium flux (F/F0 slope) at 10 µM;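 active means Flux at 10 µM at least 3 SD below or above vehicle control mean in one or both replicates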
Starred values were filed as active, the others as inactive; i = inactive; ? = inconclusive; nt = no result given. Shown are actives, neighbours in structure and some others; about 12% of the full set was active somewhere.

SMILES	KCC2 mod	ROMK primary	m-calpain inh	WT yeast gro inh	Lmaj promast	ROMK retest
Brc1ccc(-c2ncc3ccccn23)cc1	-3.1	nt	-49	nt	nt	nt
Cc1cc(NC(=O)CSc2nc3ccccc3c(=O)n2C2CCCC2)no1	0.37	2.9*	6	16	6	?
CCOc1ccc(NC(=O)Cc2ccccc2)cc1	0.52	-0.75	-5	-2	-1	nt
C/C(=N/NC(=O)CNc1ccc(Cl)cc1C)c1ccc(C)cc1	1.7	12*	0	-8	-2	0.078
CCOc1ccc(S(=O)(=O)Nc2nc3ccccc3nc2-n2ccc(=NC(=O)c3cccs3)cc2)cc1	1.9	-2.6*	-187	4	-1	0.059*
O=C(O)c1ccc(NC2=C/C(=N/S(=O)(=O)c3ccccc3)c3ccccc3C2=O)cc1	-0.5	-3.4*	26	48	100*	0.052*
CN(C(=O)CO/N=C/c1ccc(Cl)cc1)c1ccccc1	0.63	-0.049	1	1	-1	nt
N#Cc1ccc(C(=O)Nc2nnc(-c3ccco3)o2)cc1	-0.25	1.5	11	-1	5	nt
Cc1ccccc1C(=O)NC(=S)NCC(=O)c1ccccc1	nt	nt	-7	3	0	nt
Cc1ccc(C(=O)Oc2coc(CSc3nnc(NC(=O)C4CC4)s3)cc2=O)cc1C	-0.44	-0.11	3	-9	-6	nt
CCN1CCc2nc3ccccc3c(C(=O)Nc3ccc(C#N)cc3)c2C1	0.043	-0.13	-32	-10	2	nt
NC(=O)N/N=C/c1ccccc1OC(=O)c1ccccc1Br	0.033	-3.2*	-148	-4	-4	0.052*
COc1cc(CNc2ccc(N3CCCC3)cc2)cc(Cl)c1OC	0.24	4*	-20	14	39	0.074
COC(=O)c1ccc(S(=O)(=O)N2CCN(C(c3ccccc3)c3ccccc3)CC2)n1C	-0.29	-2.6	-17	nt	nt	nt
Cc1ccccc1CC1(CO)CCCN(Cc2cn[nH]c2-c2ccccc2)C1 (centres undefined)	nt	-1.7	39	12	20	nt
COc1ccc(OC)c(NC(=S)N2CCN(Cc3ccccc3)CC2)c1	-1.1	-0.59	-20	16	-8	nt
Cc1cccc(-n2c(Cc3ccccc3)nnc2SCc2ccc([N+](=O)[O-])cc2)c1	-1.7	-7.4*	18	32	8	0.044*
COc1cccc(/C=N/n2c(SC)nnc2-c2ccccc2)c1O	nt	3.6*	-30	-4	-9	0.081
Cc1ccc(-n2cc(CN3CCNC(=O)CC3)c(-c3cccc(C)c3)n2)cc1	-0.14	-0.17	-70	-3	15	nt
CC(C)C1Cc2[nH]c(=O)c(C(=O)O)cc2CO1 (centres undefined)	-0.84	-0.098	-26	9	-6	nt
Cc1ccc(-n2nnnc2-c2ccco2)cc1	-0.0024	0.084	7	9	-3	nt
COc1ccccc1NC(=S)NCCc1ccc(Cl)cc1	-0.58	nt	21	-1	15	nt
CC(C)N1CCC(N2CCN(Cc3ccc(-c4ccc(Cl)cc4)o3)CC2CCO)CC1 (centres undefined)	-0.53	-3.7*	-9	1	88*	0.064*
CC(=O)[C@H]1CC[C@H]2[C@@H]3CCC4=CC(=O)CC[C@]4(C)[C@H]3CC[C@]12C	-1.5	nt	-3	41	29	0.065*
NCCCNc1ccc([N+](=O)[O-])cc1C(F)(F)F	-0.17	-8.3*	-7	-2	-3	0.066*
SMILES	KCC2 mod	ROMK primary	m-calpain inh	WT yeast gro inh	Lmaj promast	ROMK retest
CC(C)/C=N\NC(=O)CCCCC(=O)N/N=C/C(C)C	-0.14	nt	11	1	32	0.082
COc1cc(CN2CCN(c3ccccc3F)CC2)c([N+](=O)[O-])cc1OC	0.072	-0.18	-3	-5	42	nt
O=C(Cn1c(=O)n(CCc2c[nH]c3ccccc23)c(=O)c2cccnc21)Nc1ccccc1F	-0.098	2.8*	-56	26	19	0.078
CCCCn1c(=N)n(CC(O)COc2ccc(C)cc2)c2ccccc21 (centres undefined)	0.08	-7*	-9	13	101*	0.048*
Cc1ccc(N=C2NC(=O)/C(=C/c3cn(C)c4ccccc34)S2)cc1C	-0.56	-3.4*	-45	45	15	?
O=C1NCCN1Cc1ccccc1F	0.0087	0.47	2	-11	1	nt
CC(C)CC(=O)Nc1ccccc1N1CCCC1	0.16	-6*	18	12	-1	0.073
CCCSc1nc2sc3c(c2c(=O)[nH]1)CCN(Cc1ccccc1)C3	i	-5.4*	-256	10	24	0.03*
O=C(COc1ccccc1)Nc1nccs1	nt	3*	-9	1	5	0.077
NC(=O)c1c(NC(=O)CSc2nnc(Cc3ccccc3)n2Cc2ccco2)sc2c1CCC2	nt	-3.7*	-19	1	8	0.053*
Cc1cc(NC(=O)C(=O)NCc2cccc(Cl)c2)no1	0.67	0.051	23	nt	nt	nt
CCCC(c1nnnn1C(C)(C)C)N1CCN(c2ccccc2)CC1 (centres undefined)	0.00076	-13*	-22	2	-6	0.083
O=C(NCCN1CCN(C(=O)Nc2ccccc2)CC1)Nc1ccccc1	nt	nt	3	16	-7	nt
COC(=O)c1cccc(NC(=O)NC(=O)c2ccccc2Cl)c1	0.21	nt	3	nt	nt	nt
CCOc1cc(NC(=O)c2cccs2)c(OCC)cc1NC(=O)CCC(=O)NCC1CCCO1 (centres undefined)	-0.079	nt	41	15	-3	nt
O=C(CNC(=O)Cc1ccccc1)NCC(=O)OCc1ccc(C(=O)c2ccccc2)cc1	nt	-0.17	20	7	-2	nt
COc1ccc(-n2nc3c(c2NC(=O)c2ccc(S(=O)(=O)N4CCOCC4)cc2)CS(=O)C3)cc1 (centres undefined)	1	-0.037	-6	6	-2	nt
Cc1ccc(OCc2nnc(SCC(=O)C(C)(C)C)n2Cc2ccco2)cc1	nt	-3.6*	-5	-9	48	0.075
CN1CCN(c2nc3c(c(=O)n(C)c(=O)n3C)n2Cc2cccc3ccccc23)CC1	0.055	-0.14	-44	-41	19	nt
COc1ccc(N(CC(=O)NN=C2CCCC2)S(=O)(=O)c2ccccc2)cc1	-0.67	1.8*	-25	-13	-3	0.088
CCc1ccc2nc(SCC(=O)N3CCCCC3)c(C#N)cc2c1	1.1	nt	9	-14	4	nt
COc1cccc(-c2nn(C)c3sc(C(=O)NCc4ccccn4)cc23)c1	-1.3	nt	i	5	10	0.074
Cc1ccc(-c2nc3c(c(=O)[nH]c(=O)n3CC(C)C)n2CC(C)C)cc1[N+](=O)[O-]	-0.62	-3.6*	46	33	24	0.056*
CC1CCc2nc(NC(=O)c3ccc(S(=O)(=O)N4CCCc5ccccc54)cc3)sc2C1 (centres undefined)	nt	nt	-58	-4	15	nt
CCOC(=O)C1CCCN(c2c(NCCc3ccccc3)c(=O)c2=O)C1 (centres undefined)	0.29	nt	-3	nt	nt	nt
COc1ccc(NC(=O)Cn2nc([N+](=O)[O-])c(Cl)c2C)cc1OC	0.75	0.074	-16	nt	nt	nt
CCOC(=O)N/N=C/c1cc(C)n(-c2ccccc2)c1C	1.7	2.4*	4	-3	16	0.09
